In the library only some 21% were active in any assay of this set; here they are far more common.
Gal4-VP16 FLuc – Gal4-VP16 reporter inhibition counter-screen; 3.5% of 310,000 active; Potency, µM (doses to about 53.6 µM), usual class: inhibitors; Drosophila S2 Gal4-VP16 UAS-luciferase, luminescence, 20 h;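 further: Gal4-VP16 expression switched on by copper sulfate through the metallothionein promoter; nearly all actives have a fitted effect of over 50% in size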
ELG1 repair inh – inhibitors of ELG1-dependent DNA repair in HEK293T cells. HEK293T ELG1-luciferase reporter, luminescence, 16 h; DNA damage induced by 5-fluorouridine. Potency, µM (highest dose often 46.1 µM), usual class: inhibitors. 2.3% of 330,000 active; further: nearly all actives have a fitted effect of over 55% in size
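Luminescence from the luciferase reporter, measured 30 min after ONE-Glo reagent at room temperature, was the read-out. Beforehand, 2,000 cells per well were exposed for 16 hr at 37 °C to 5-fluorouridine together with compound or vehicle.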
RORgamma inh – inhibitors of mouse ROR gamma transcriptional activity. P51450. 5.4% of 310,000 active. AID 2551. Potency, µM (top dose mostly 53.6 µM), most hits filed as inhibitors. Drosophila S2 Gal4-RORgamma UAS-luciferase reporter, 20 h; further: nearly all actives have a fitted effect of over 60% in size
Target sequence (P51450 whole entry, looked up, the tested form may be a part): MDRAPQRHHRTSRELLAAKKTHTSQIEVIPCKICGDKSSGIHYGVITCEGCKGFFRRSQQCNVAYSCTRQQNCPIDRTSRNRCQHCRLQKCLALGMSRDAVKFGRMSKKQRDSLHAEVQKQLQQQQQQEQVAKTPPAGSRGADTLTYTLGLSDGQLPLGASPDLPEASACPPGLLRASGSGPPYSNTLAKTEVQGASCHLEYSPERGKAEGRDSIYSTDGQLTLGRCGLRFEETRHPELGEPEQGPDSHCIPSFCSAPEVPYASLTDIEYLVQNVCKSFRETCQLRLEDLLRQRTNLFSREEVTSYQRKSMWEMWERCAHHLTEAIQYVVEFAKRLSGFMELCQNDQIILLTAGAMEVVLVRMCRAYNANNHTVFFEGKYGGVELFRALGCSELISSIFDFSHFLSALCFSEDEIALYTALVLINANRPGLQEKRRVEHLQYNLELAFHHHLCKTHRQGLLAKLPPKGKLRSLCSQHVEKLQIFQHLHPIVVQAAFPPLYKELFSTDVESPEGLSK
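Drosophila S2 cells stably expressing Gal4-DBD/mouse RORγ fusion under metallothionein promoter plus UAS-luciferase; compound 1 h, then 700 uM CuSO4 induction for 20 h at ambient temperature; inhibition read as reduced luminescence.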
DT40 TDP1 CPT – DT40-hTDP1 cell growth loss with CPT | chicken DT40 Tdp1-/-;hTDP1 cells + 20 nM CPT, ATP luminescence, 48 h | Potency, µM (series often up to 46.2 µM), hits mostly inhibitors | AID 686979 | 12% of 420,000 active; further: nearly all actives have a fitted effect of over 55% in size
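Chicken DT40 Tdp1-/- cells complemented with human TDP1, 400 cells/well, exposed to compounds plus 20 nM camptothecin for at least 48 h at 37 C; viability read as ATP content by CellTiter-Glo luminescence.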
IL-1B inflam inh – inflammasome signaling inhibition, IL-1 beta readout; THP-1 LPS/ATP IL-1B secretion, AlphaLISA, 16 h; active compounds read low; activity change, % at 57.5 µM; 4.7% of 360,000 active; AID 743279; in the data active means activity change below about -50%; inconclusive means mostly about -30% to -49%
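Secreted IL-1B measured by AlphaLISA bead assay after 16 h compound exposure of THP-1 cells; compounds (final up to 57.5 uM) added 1 h before LPS (250 ng/mL) and ATP (1.25 mM) stimulation; lower signal means less secretion.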
DT40 TDP1 no CPT – qHTS for Inhibitors of human tyrosyl-DNA phosphodiesterase 1 (TDP1): qHTS in cells in absence of CPT. DT40 Tdp1-/- hTDP1 cells, no CPT, ATP luminescence, 48 h. Potency, µM (doses to about 46.2 µM), most hits filed as inhibitors. 15% of 420,000 active; further: nearly all actives have a fitted effect of over 55% in size
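Chicken DT40 Tdp1-/- cells stably complemented with human TDP1 were seeded at 400 cells/well with DMSO in place of 20 nM camptothecin. After compound pinning, cells grew at least 48 hr at 37 °C; viability read by CellTiter-Glo luminescence.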
Each line names hits and unclear results; the compound was inactive in the other large screens; ! = not confirmed by another sample. Unless noted, the call rests on the fitted dose curve; in most records, active means well fitted curve in the direction sought with a large enough effect; inconclusive means small, poorly fitted or top-dose-only effect, or another doubt; inactive means no such curve, though single readings can be large; an effect the other way counts as inactive or inconclusive.

CC(C)C[C@@H](CC(=O)N[C@H](CC(=O)N[C@@H]1CCNC[C@H]1C(=O)N[C@H](CC(=O)N[C@@H](CCC(=O)O)CC(=O)O)Cc1ccccc1)C(C)C)NC(=O)[C@@H]1CNCC[C@H]1N	none (no result: ELG1 repair inh, DT40 TDP1 CPT, IL-1B inflam inh, DT40 TDP1 no CPT)
COc1ccc(C2=NN(C(=O)CCC(=O)O)C(c3ccc(OC)cc3)C2)cc1 (configuration not stated)	none
CCOc1ccc(N(CC(=O)Nc2ccccc2C)S(=O)(=O)c2c(C)noc2C)cc1	DT40 TDP1 CPT 4.6µM, DT40 TDP1 no CPT 2.9µM
C=CCNc1oc(-c2ccc(OCC)cc2)nc1C#N	Gal4-VP16 FLuc inconclusive, RORgamma inh inconclusive, DT40 TDP1 CPT inconclusive, DT40 TDP1 no CPT inconclusive
Cc1ccc(S(=O)(=O)NCCC(=O)NCc2ccco2)cc1	none
CCOC(=O)c1ccc(N=C2NC(=O)CS2)cc1	none
Cc1cc(C)cc(Nc2ccc([N+](=O)[O-])nc2[N+](=O)[O-])c1	none
Cc1c(C(=O)N2CCCCC2)oc2ccc(S(=O)(=O)N3CC(C)CC(C)C3)cc12 (configuration not stated)	Gal4-VP16 FLuc inconclusive, RORgamma inh inconclusive, DT40 TDP1 CPT 18µM, IL-1B inflam inh inconclusive, DT40 TDP1 no CPT 13µM
CC1CCN(C(=O)c2ccc(-c3ccccc3Cl)o2)CC1	ELG1 repair inh inconclusive, IL-1B inflam inh -100, DT40 TDP1 no CPT inconclusive (no result: Gal4-VP16 FLuc, RORgamma inh)
Cc1c(C(=O)COC(C)(C)C)[nH]c2ccccc12	DT40 TDP1 CPT 21µM, DT40 TDP1 no CPT inconclusive
COC(=O)C12OCC34C(CC5C(C)=C(O)C(=O)CC5(C)C3C(O)C1O)OC(=O)C(OC(=O)C=C(C)C)C24 (configuration not stated)	DT40 TDP1 CPT 0.065µM, DT40 TDP1 no CPT 0.15µM (no result: Gal4-VP16 FLuc, ELG1 repair inh, RORgamma inh, IL-1B inflam inh)
Cc1cccc(OCCOCCSc2ncccn2)c1	RORgamma inh inconclusive
Cc1nnc(SC2CC(=O)N(c3ccccc3)C2=O)s1 (configuration not stated)	Gal4-VP16 FLuc 1µM, RORgamma inh 1.1µM, DT40 TDP1 CPT 3.7µM, DT40 TDP1 no CPT 21µM
COc1ccc(NC(=S)NC2CCCC2)c(OC)c1	Gal4-VP16 FLuc inconclusive, ELG1 repair inh inconclusive, RORgamma inh 6.31µM
COc1cc(C(=O)OCC(=O)Nc2sccc2C(N)=O)cc(OC)c1OC	ELG1 repair inh inconclusive, DT40 TDP1 CPT 4.6µM, DT40 TDP1 no CPT 3.7µM
NC(=O)c1ccc(NC(=O)C2CC2)cc1	none
O=c1cc(O)c(-c2ccc(Cl)cc2)c(Cl)[nH]1	none
N#C/C(=C(/O)COC(=O)c1ccccc1O)c1nc2ccccc2s1	DT40 TDP1 no CPT 16µM
Cc1ccc(OCC(=O)NNC(=S)NC(=O)c2cccs2)c(C)c1	Gal4-VP16 FLuc 11µM, RORgamma inh 10µM, DT40 TDP1 CPT 16µM, DT40 TDP1 no CPT 16µM
O=C(NCCSc1ccc(Cl)cc1)c1ccco1	RORgamma inh inconclusive
Cc1ncc2c(c1CNC(=O)c1ccc3c(c1)OCO3)CCN(C(=O)c1noc3c1CCCC3)C2	none (no result: Gal4-VP16 FLuc, ELG1 repair inh, RORgamma inh, IL-1B inflam inh)
CCCCN(CC)CCNC(=O)c1cc2c(C)nc3ccccc3c2o1	DT40 TDP1 CPT 16.4µM, DT40 TDP1 no CPT 23.1µM
CO[C@H]1C[C@H](O[C@H]2[C@H](C)[C@@H](O[C@@H]3O[C@H](C)C[C@H](N(C)C)[C@H]3OC(C)=O)[C@@H](C)C[C@]3(CO3)C(=O)[C@H](C)[C@@H](OC(C)=O)[C@@H](C)[C@@H](C)OC(=O)[C@@H]2C)O[C@@H](C)[C@@H]1OC(C)=O	none (no result: Gal4-VP16 FLuc, ELG1 repair inh, RORgamma inh, IL-1B inflam inh)
COc1ccc(N2CCN(C(=O)COc3ccccc3)CC2)cc1	none
CCN(CC)CCn1c(NC(=O)c2ccccc2O)nc2ccccc21	Gal4-VP16 FLuc 5µM, RORgamma inh 2.5µM, DT40 TDP1 CPT inconclusive, DT40 TDP1 no CPT inconclusive
COc1ccc(NC(=O)CCN2CCN(c3ccc(F)cc3)CC2)cc1	DT40 TDP1 CPT 23.1µM, DT40 TDP1 no CPT inconclusive
COC(=O)[C@@]1(Cc2ccccc2)[C@@H]2[C@@H](CC(=O)[C@H]2CC(=O)C(=O)N(C)C)CN1C(=O)c1ccccc1	none (no result: ELG1 repair inh, DT40 TDP1 CPT, IL-1B inflam inh, DT40 TDP1 no CPT)
CCOC(=O)N1CCN(C(=O)c2cc(-c3ccncc3)nc3ccccc23)CC1	ELG1 repair inh inconclusive, DT40 TDP1 CPT 5.8µM, DT40 TDP1 no CPT 5.8µM (no result: Gal4-VP16 FLuc, RORgamma inh)
CS(=O)c1nc(-c2ccc(Br)cc2)cc(-c2ccccc2)c1C#N (configuration not stated)	Gal4-VP16 FLuc 14µM, ELG1 repair inh inconclusive, RORgamma inh 7.9µM, DT40 TDP1 CPT 1.8µM, IL-1B inflam inh -70, DT40 TDP1 no CPT 2.6µM
COc1ccc(C2=NN(C(=O)CSc3ncccn3)C(c3ccc(C)cc3)C2)cc1 (configuration not stated)	ELG1 repair inh inconclusive, DT40 TDP1 CPT inconclusive, DT40 TDP1 no CPT 18µM

Screening results: PubChem BioAssay, National Center for Advancing Translational Sciences (NCATS)
